Assay results reported in PubChem BioAssay.
Calls of active or inactive are those of the source. No rule for the calls is given here.

The compounds below were run against Pantothenate synthetase (Mycobacterium tuberculosis (strain ATCC 25618 / H37Rv)) (UniProt P9WIL5) (assay: Recombinant Mtb pantothenate synthetase (PanC) inhibitors, coupled enzyme, confirmatory (AID 375;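 also: 0% = full reaction with vehicle and 100% = no enzyme background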)). Details: coupled enzyme assay; at 10 µM, active compounds read high.
Chain of Pantothenate synthetase (Mycobacterium tuberculosis (strain ATCC 25618 / H37Rv)) (P9WIL5 whole entry, looked up): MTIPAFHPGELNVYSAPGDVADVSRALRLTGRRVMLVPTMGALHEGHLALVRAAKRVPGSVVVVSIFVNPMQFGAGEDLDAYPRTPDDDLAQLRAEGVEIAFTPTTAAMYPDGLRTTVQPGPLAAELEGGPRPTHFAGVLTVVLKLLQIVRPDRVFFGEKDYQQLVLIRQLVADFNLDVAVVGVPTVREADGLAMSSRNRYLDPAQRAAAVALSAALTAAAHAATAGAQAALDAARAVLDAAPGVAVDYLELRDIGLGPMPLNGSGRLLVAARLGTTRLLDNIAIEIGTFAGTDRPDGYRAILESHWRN

SMILES	inhibition
CCOC(=O)c1c(C)n(C)c2ccc(O)c(S(=O)(=O)c3ccccc3)c12	9% (inactive)
Cc1nnc2c3ccccc3c(-c3ccccc3)nn12	0% (inactive)
COc1cccc(/C=N/n2c(-c3ccco3)nc3ccccc3c2=O)c1	1% (inactive)
CNC(=O)OC(C)CNS(=O)(=O)c1ccc(C)cc1 (stereo not drawn)	0% (inactive)
O=C(c1csc2ccccc12)N1CCCCCC1	2% (inactive)
COc1ccc(CC(=O)Nc2c3c(nn2-c2cccc(Cl)c2)CS(=O)C3)cc1 (stereo not drawn)	7% (inactive)
c1ccc(Cn2nnc3c(N4CCCCCC4)ncnc32)cc1	7% (inactive)
CCCCOC(=O)Nc1nc2ccc(OC)cc2s1	5% (inactive)
CCC(C)C(=O)Nc1nc2c(s1)C(=O)CC(C)(C)C2 (stereo not drawn)	10% (inactive)
COCCn1c(=O)[nH]c2cc(C(=O)NCCCN3CCN(c4ccc(F)cc4)CC3)ccc2c1=O	0% (inactive)
O=c1[nH]c(N2CCc3ccccc32)nc2c1CCCC2	0% (inactive)
CC1CCN(C(=S)c2ccccc2O)CC1	0% (inactive)
CCOc1ccccc1NC(=O)NC1CCN(CC(=O)Nc2ccc3c(c2)OCCO3)CC1	0% (inactive)
CS(=O)(=O)N(CC(=O)NC1CC1)c1cccc(F)c1	0% (inactive)
Cc1ccc2c(c1)CCCN2C(=O)Nc1ccc2c(c1)OCO2	2% (inactive)
Cc1ccc2nc(NCCCN3CCOCC3)c(C=NCCCN3CCOCC3)c(=O)n2c1	0% (inactive)
CCn1cc(C(=O)OCc2ccc(F)cc2)c(=O)c2ccc(C)nc21	5% (inactive)
CSc1ccc(Cn2nnc(C(=O)NCc3ccccc3)c2N)cc1	0% (inactive)
